# Laboratory results taken from PubChem BioAssay.
# Values joined by “and” are separate entries in the source; they are usually repeats but may differ in a detail not shown here. Equal values may be shown once. Active and inactive are the calls of the source. Unless noted, no stated cut-off is given here; in the data, active means inhibition above about 80%; inactive means the rest.
# Tests used:
# [1] = LFS_MB_P medulloblastoma growth inhibition, cell-based, chromothripsis tumors, cisplatin or BGB combos (AID 1671449); conditions: LFS_MB_P medulloblastoma cells;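 further: cells exposed for 96 hours; 0% = vehicle DMSO and 100% = killing by high DMSO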
# [2] = HDN33 neuroblastoma growth inhibition, cell-based, chromothripsis tumors, cisplatin or BGB combos (AID 1671450); conditions: HDN33 neuroblastoma cells, stronger effect = higher value;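 further: cells exposed to compound for four days; 0% = vehicle DMSO and 100% = cell killing by high DMSO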
# [3] = ICB984 medulloblastoma cell growth inhibition, synergistic combos for chromothripsis tumors, cisplatin or BGB combos (AID 1671451; call rule not given here;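 further: cells exposed for 96 hours before readout; 0% = vehicle DMSO and 100% = killing by high DMSO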); conditions: ICB984 medulloblastoma cells, drug combinations, stronger effect = higher value
# [4] = LFS_MB_1R medulloblastoma cell growth inhibition, synergistic combos for chromothripsis tumors, cisplatin or BGB combos (AID 1671452); conditions: LFS_MB_1R medulloblastoma cells, stronger effect = higher value;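 further: cells exposed for 96 hours before readout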
# [5] = HTB85 osteosarcoma cell growth inhibition, synergistic combos for chromothripsis tumors, BGB or cisplatin IC20 combos (AID 1671453); conditions: HTB85 osteosarcoma cells, drug combinations, stronger effect = higher value;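 further: cells exposed for 96 hours before readout; 0% = vehicle DMSO and 100% = high DMSO killing control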
# [6] = CRL2098 osteosarcoma cell growth inhibition, synergistic combos for chromothripsis tumors, BGB or cisplatin IC20 combos (AID 1671454); conditions: CRL2098 osteosarcoma cells, drug combinations, stronger effect = higher value;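 further: cells exposed for 96 h before readout; 0% = vehicle DMSO and 100% = killing by high DMSO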
# [7] = HD-MB03 medulloblastoma cell growth inhibition, synergistic combos for chromothripsis tumors, BGB or cisplatin IC20 combos (AID 1671455; in the data active means inhibition above about 83%;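 further: 0% = vehicle DMSO and 100% = high DMSO as cytotoxic control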); conditions: HD-MB03 medulloblastoma cells, stronger effect = higher value
# [8] = UWB1.289 ovarian carcinoma cell growth inhibition, synergistic combos for chromothripsis tumors, BGB or cisplatin combos (AID 1671456); conditions: UWB1.289 ovarian carcinoma cells, stronger effect = higher value;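 further: cells exposed to compound for four days; 0% = vehicle DMSO and 100% = killing by high DMSO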
# [9] = LFS_MB_2R medulloblastoma cell growth inhibition, synergistic combos for chromothripsis tumors, cisplatin combos (AID 1671457); conditions: LFS_MB_2R medulloblastoma cells, stronger effect = higher value;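 further: cells exposed to compound for four days before readout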
# [10] = MDA-MB-436 breast carcinoma cell growth inhibition, synergistic combos for chromothripsis tumors, BGB or cisplatin combos (AID 1671458; call rule not given here;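 further: cells exposed for 96 hours; 0% = vehicle DMSO and 100% = killing by high DMSO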); conditions: MDA-MB-436 breast carcinoma growth inhibition, drug combinations, stronger effect = higher value
# [11] = UWB1.289_BRCA1 ovarian cancer growth, cell-based, BGB or cisplatin combinations (AID 1671459); conditions: UWB1.289 BRCA1 ovarian carcinoma, drug combinations, stronger effect = higher value
# [12] = human astrocyte viability loss, single and combined drugs, cytotoxicity control for chromothriptic childhood tumor combination screen, cell-based, BGB or cisplatin IC20 combos (AID 1671460); conditions: Human astrocytes, drug combinations, stronger effect = higher value;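 further: cells exposed to compounds for 96 hours before viability readout; 0% = vehicle and 100% = killing control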
# [13] = growth inhibition of BT084 medulloblastoma cells, cell-based, ICGC_MB145, cisplatin and BGB IC40 combos (AID 1671461); conditions: drug combinations, stronger effect = higher value;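 further: cells exposed to drugs for 96 hours; 0% = vehicle DMSO and 100% = high DMSO full killing control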
# [14] = growth inhibition of RCMB18 medulloblastoma cells, cell-based, cisplatin and BGB IC40 combos (AID 1671462); conditions: stronger effect = higher value;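 further: cells exposed to compound for four days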
# [15] = growth inhibition of CRL1545 osteosarcoma cells, cell-based, cisplatin and BGB IC20 combos (AID 1671464); conditions: stronger effect = higher value;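 further: cells exposed to compound for 96 hours before readout; 0% = vehicle DMSO and 100% = high DMSO killing control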
# [16] = circadian clock period modulators, cell-based, LOPAC library, luminescence reporter (AID 2774; call rule not given here;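 further: values are relative to mean of DMSO wells on each plate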); conditions: circadian reporter cells, at 7 µM, actives lie on both sides
# [17] = measured here: combination with BGB IC40, at 0.05 µM
# [18] = measured here: with BGB IC20 combination, at 0.5 µM
# [19] = measured here: with cisplatin IC20 combination, at 0.5 µM
# [20] = measured here: combination with cisplatin, at 0.5 µM
# [21] = measured here: combination with cisplatin, at 5 µM
smiles,measurement,setting,value
Cc1c(N)nc(C(CC(N)=O)NCC(N)C(N)=O)nc1C(=O)NC(C(=O)NC(C)C(O)C(C)C(=O)NC(C(=O)NCCc1nc(-c2nc(C(=O)NCCC[S+](C)C)cs2)cs1)C(C)O)C(O[C@@H]1O[C@@H](CO)[C@@H](O)[C@H](O)[C@@H]1O[C@H]1O[C@H](CO)[C@@H](O)[C@H](OC(N)=O)[C@@H]1O)c1cnc[nH]1 (some centres undefined),inhibition,"[1]; at 0.5 µM, stronger effect = higher value",-26.9% (inactive) and -11.5% (inactive)
same,inhibition,"[1]; measured here: combination with BGB IC20, at 0.005 µM",28.9% and -33.7%
same,inhibition,"[1]; measured here: combination with BGB IC40, at 0.005 µM",-4.08% and -32.1%
same,inhibition,[1]; [17],1.25% and -43.8%
same,inhibition,"[1]; measured here: combination with cisplatin, at 0.5 µM, stronger effect = higher value",-37.7% and -28%
same,inhibition,"[1]; measured here: combination with cisplatin, at 5 µM, stronger effect = higher value",-0.936% and -58.3%
same,inhibition,"[2]; BGB combo, at 5 µM",94.9% and 96.7%
same,inhibition,[2]; at 0.5 µM,56.2% (inactive) and 63.6% (inactive)
same,inhibition,"[2]; cisplatin combo, at 5 µM",90% and 97.3%
same,inhibition,[2]; [18],57.4% and 65.6%
same,inhibition,[2]; [19],46.8% and 53.3%
same,inhibition,"[2]; single agent, at 5 µM",95% and 97.6%
same,inhibition,"[3]; BGB IC20 combo, at 0.005 µM",15.2% and 12.8%
same,inhibition,"[3]; BGB IC40 combo, at 0.005 µM",-5.04% and -17.2%
same,inhibition,"[3]; BGB IC40 combo, at 0.05 µM",2.59% and -11.2%
same,inhibition,[3]; at 0.5 µM,-18.3% (inactive) and -34.3% (inactive)
same,inhibition,"[3]; cisplatin combo, at 0.05 µM",-0.135% and -15.2%
same,inhibition,"[3]; cisplatin combo, at 0.5 µM",-22.6% and -41.3%
same,inhibition,"[3]; cisplatin combo, at 5 µM",-35.8% and -29.6%
same,inhibition,"[3]; measured here: 5 uM single agent, at 5 µM",-30.1% and -12.5%
same,inhibition,[4]; at 0.5 µM,-1.28% (inactive) and 4.59% (inactive)
same,inhibition,[4]; [17],-22.4% and 5.32%
same,inhibition,[4]; [20],19.1% and 22.6%
same,inhibition,[4]; [21],2.08% and 20.3%
same,inhibition,[5]; at 0.5 µM,23% (inactive) and 30.3% (inactive)
same,inhibition,"[5]; measured here: with BGB IC20, at 0.5 µM",21.6% and 26.9%
same,inhibition,"[5]; measured here: with BGB IC20, at 5 µM",61.8% and 92.6%
same,inhibition,"[5]; measured here: with cisplatin IC20, at 0.5 µM",14.2% and 23.1%
same,inhibition,"[5]; measured here: with cisplatin IC20, at 5 µM",54.6% and 74.3%
same,inhibition,"[5]; single agent, at 5 µM",73.7% and 82.2%
same,inhibition,[6]; at 0.5 µM,33.9% (inactive) and 38.3% (inactive)
same,inhibition,"[6]; measured here: combination with BGB at IC20, at 0.5 µM",21% and 37.5%
same,inhibition,"[6]; measured here: combination with cisplatin at IC20, at 0.5 µM",31% and 27.7%
same,inhibition,[7]; at 0.5 µM,48.5% (inactive) and 64.8% (inactive)
same,inhibition,"[7]; measured here: combo with BGB at IC20, at 0.5 µM",54.2% and 75.3%
same,inhibition,"[7]; measured here: combo with cisplatin at IC20, at 0.5 µM",40% and 68.2%
same,inhibition,[8]; at 0.5 µM,22.8% (inactive) and 41.7% (inactive)
same,inhibition,"[8]; measured here: inhibition with BGB combination, at 0.05 µM",12.4% and -1.23%
same,inhibition,"[8]; measured here: inhibition with cisplatin combination, at 0.05 µM",12.6% and 30.8%
same,inhibition,[9]; at 0.5 µM,-1.61% (inactive) and -19.6% (inactive)
same,inhibition,[9]; [20],1.34% and -24.5%
same,inhibition,[9]; [21],-27.5% and -11.4%
same,inhibition,[10]; at 0.5 µM,15.9% (inactive) and 17.6% (inactive)
same,inhibition,"[10]; measured here: BGB combination, at 0.5 µM",8.64% and 0.685%
same,inhibition,"[10]; measured here: BGB combination, at 5 µM",29.8% and 10.1%
same,inhibition,"[10]; measured here: cisplatin combination, at 0.5 µM",17.1% and 11.9%
same,inhibition,"[10]; measured here: cisplatin combination, at 5 µM",42.7% and 28.7%
same,inhibition,"[11]; BGB combination, concentration series, at 5 µM",33.2% and 41.4%
same,inhibition,[11]; at 0.5 µM,17% (inactive) and 31.1% (inactive)
same,inhibition,"[11]; cisplatin combination, concentration series, at 5 µM",31.9% and 22.9%
same,inhibition,[12]; at 0.5 µM,35.7% (inactive) and 41.9% (inactive)
same,inhibition,"[12]; measured here: combo with BGB IC20, at 0.5 µM",41.1% and 49.2%
same,inhibition,"[12]; measured here: combo with cisplatin IC20, at 0.5 µM",9.83% and 15.3%
same,inhibition,[13]; at 0.5 µM,-4.03% (inactive) and -7.21% (inactive)
same,inhibition,"[13]; cisplatin combination, at 0.5 µM",-3.29% and -12.5%
same,inhibition,"[13]; cisplatin combination, at 5 µM",4.08% and 10.3%
same,inhibition,"[13]; measured here: BGB IC40 combination 0.05 uM, at 0.05 µM",-1.66% and -25.1%
same,inhibition,"[13]; single agent, at 5 µM",-12.7% and -10.7%
same,inhibition,[14]; at 0.5 µM,32.3% (inactive) and -22.9% (inactive)
same,inhibition,"[14]; cisplatin combo, at 5 µM",15.5% and 7.73%
same,inhibition,"[14]; measured here: BGB IC40 combination, at 0.05 µM",-15.7% and -30.1%
same,inhibition,[14]; [20],27.9% and 2.02%
same,inhibition,"[14]; single agent, at 5 µM",-20% and -46.7%
same,inhibition,[15]; at 0.5 µM,32% (inactive) and 45.1% (inactive)
same,inhibition,[15]; [18],25.4% and 41.5%
same,inhibition,[15]; [19],33.8% and 46%
same,inhibition,"[15]; single agent, at 0.05 µM",23% and 12.8%
same,inhibition,"[15]; single agent, at 5 µM",88.5% and 95.5%
Oc1ccc2c3c1O[C@H]1[C@@H](O)CC[C@@]4(O)C(C2)N(CC2CCC2)CCC314 (some centres undefined),period change,[16],-0.2 h (inactive)
